Rows were chosen to be rich in hits. Some 3.4% of all compounds tested hit in one or more screens of this group.
GPR151 activ – activates the human receptor GPR151; PathHunter beta-arrestin GPR151 cells, luminescence; 650,000 tested, 1% active; activation, % at 11.2 µM; Q8TDV0; in the data active means activation above about 4.9%;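 further: 0% = median of compound wells and 100% = cells with positive control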
FBW7 act – human FBW7 E3 ligase activation, primary screen | Q969H0 | AlphaScreen FBW7–phospho-cyclin E peptide binding, activator screen | normalized activity (activation), % at 26.1 µM | 650,000 tested, 0.13% active | AID 1259310; in the data active means normalized activity above about 1.9%;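 further: purified mutant Fbw7 with reduced substrate affinity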
TEAD-YAP inh – TEAD-YAP interaction inhibition; 640,000 tested, 1.4% active; HEK-TIYL cells, TEAD-Gal4/YAP UAS-luciferase luminescence; inhibition, % at 9.12 µM; in the data active means inhibition above about 32%;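 further: 0% = median of test compound wells and 100% = reference inhibitor wells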
MITF primary – inhibitors of human MITF; AlphaScreen MITF homodimerization, bead proximity signal; 650,000 tested, 0.91% active; inhibition, % at 2.6 µM; O75030; AID 1259374; in the data active means inhibition above about 50%;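 further: 0% = vehicle wells with protein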
GPR151 confirm – confirmation of human GPR151 activators. shares compounds with GPR151 activ. GPR151 PathHunter beta-arrestin cells, luminescence, 90 min; % of EA-reagent control over plate median. activation, % at 11.2 µM. 6,700 tested, under 10 active. AID 1508609;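 active means mean percent activation across replicates above the confirmation screen cutoff of 4.91%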
GPR119 counter – activates human GPR119 in a GPR151 counter-screen; 6,700 tested, 0.3% active; AID 1508611; activation, % at 11.2 µM; shares compounds with GPR151 activ; GPR119 PathHunter beta-arrestin cells, luminescence, 90 min; 0 = compound-well median, 100 = enzyme-acceptor control;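 active means mean percent activation in the counterscreen above 29.09%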;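 further: counterscreen on off-target GPR119 to flag nonselective hits from the GPR151 activator screen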
Target sequence (Q8TDV5 whole entry, looked up): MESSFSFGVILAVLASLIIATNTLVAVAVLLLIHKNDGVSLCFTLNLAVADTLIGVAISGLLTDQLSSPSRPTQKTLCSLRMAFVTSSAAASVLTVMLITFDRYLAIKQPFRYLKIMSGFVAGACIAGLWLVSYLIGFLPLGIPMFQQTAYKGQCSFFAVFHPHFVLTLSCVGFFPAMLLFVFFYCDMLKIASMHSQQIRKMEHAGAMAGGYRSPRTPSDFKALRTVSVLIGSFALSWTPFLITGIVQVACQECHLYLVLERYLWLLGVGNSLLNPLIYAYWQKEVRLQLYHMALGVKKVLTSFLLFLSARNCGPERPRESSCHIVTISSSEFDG
The depositor's hits bear a star; / = not tested or not shown; ! = a repeat was not active.

SMILES	GPR151 activ	FBW7 act	TEAD-YAP inh	MITF primary	GPR151 confirm	GPR119 counter
Cc1nn2c3ccccc3n(CC(=O)c3ccc([N+](=O)[O-])cc3)c2nc1=O	0.9	0.0	7.5	-1.1	/	/
COc1cc(C(=O)Nc2ccccc2C(=O)Nc2cccc(C(=O)O)c2)cc(OC)c1OC	0.3	-0.1	0.7	0.6	/	/
CN(C)CCNC(=O)C(=O)Nc1ccccc1	8.4*	0.1	-16.5	8.4	-0.5	-16.3
CCSc1nc2sccn2c(=O)c1C(=O)Nc1cc(C(C)(C)C)nn1C	5.0*	-0.1	-4.2	5.8	1.1	3.2
COc1ccc(N/C=C\C(=O)c2ccc3ccccc3c2)cc1OC	-0.9	0.7	-22.4	-10.1	/	/
COc1cc(Nc2nc(NCCO)c3[nH]cnc3n2)cc(OC)c1OC	3.0	0.2	-9.8	20.5	/	/
Cc1cccc(C(=O)Nc2ccc(F)cc2F)c1[N+](=O)[O-]	10.9*	-0.1	-8.3	0.6	0.5	7.0
COc1ccc(CCN2CCC(NCc3cccc(N(C)C)c3)CC2)cc1	5.5*!	0.4	4.6	12.8	0.3	-3.7
O=C1CC(=O)N(Cc2ccco2)C(=O)N1	1.3	0.3	4.7	32.6	/	/
O=[N+]([O-])c1ccccc1OCCOCCn1cncn1	-0.2	0.0	-3.4	3.0	/	/
CC(C)(C)C(=O)COC(=O)CCC(=O)c1cccs1	6.1*	0.1	-10.1	5.6	0.2	8.0
CC(=O)OC1c2cc(C)ccc2NC(c2ccc(Cl)cc2)C1(C)C (centres undefined)	1.4	0.3	14.3	8.4	/	/
O=C(O)C1CSC(c2ccccc2F)N1 (centres undefined)	5.3*	-0.1	-5.7	0.2	0.2	-8.9
CCOc1ccc(C)cc1S(=O)(=O)n1cnc2ccccc21	5.8*	0.0	46.0*	3.1	-0.5	-3.5
CC(=O)N/C(N)=N/c1nc2cc(C)ccc2o1	5.4*!	-0.3	-40.7	10.8	-0.1	0.2
C=C1c2cc(C)c(C)cc2NC(=O)N1c1ccc(Cl)cc1	-0.9	0.5	-16.4	-4.2	/	/
O=CN1CCN(C(=O)CN2C(=O)c3ccccc3S2(=O)=O)CC1	-0.8	0.2	-8.5	-8.9	/	/
COc1ccc(OC)c(C2c3[nH]c4ccccc4c3CCN2C(C)=O)c1 (centres undefined)	0.2	0.1	-9.6	18.9	/	/
c1ccc(Oc2ccc(-c3[nH]c(-c4ccccc4)nc3-c3ccccc3)cc2)cc1	5.3*	-0.2	0.4	4.6	0.9	4.7
CN1CCN(c2ccccc2NC(=O)c2ccc([N+](=O)[O-])o2)CC1	5.7*	0.0	5.9	-3.7	-0.2	-7.7
COC(=O)c1ccc2nc(C)cc(Nc3ccc(C(=O)O)cc3)c2c1	0.7	-0.1	11.2	18.4	/	/
O=C(O)CCCc1c[nH]c2ccccc12	5.0*!	-0.1	-5.6	7.2	-0.1	3.2
CC1=NN(c2cc(C)cc(C)c2)C(=O)C1	-0.4	0.2	2.9	7.5	/	/
CCOC(=O)c1c(NC(=O)c2ccc([N+](=O)[O-])cc2)sc(C(N)=O)c1C	-0.3	0.1	0.7	10.2	/	/
NC(=O)c1ccc(NC(=O)COc2ccccc2Cl)cc1	1.5	-0.1	-3.6	0.2	/	/
SMILES	GPR151 activ	FBW7 act	TEAD-YAP inh	MITF primary	GPR151 confirm	GPR119 counter
CC12C=CC(C3OCCO3)(O1)C1C(=O)N(c3ccc(Cl)cc3)C(=O)C12 (centres undefined)	6.4*	0.0	12.3	5.2	-0.3	-0.7
Cc1ccc(/C=N/N2C(=O)C3C4C=CC(C4)C3C2=O)cc1Br (centres undefined)	-0.4	0.0	0.2	7.8	/	/
COc1ccc(Cl)cc1/C=C/c1[nH]c(=O)[nH]c(=O)c1[N+](=O)[O-]	7.3*	-0.1	5.2	-19.1	1.6	24.0
Cc1ccc(N2CCN(C(=O)c3cc4cc(Br)ccc4oc3=O)CC2)cc1C	-0.6	-0.1	-1.3	7.3	/	/
CSCC(=O)N1CCCC(C(=O)Nc2ccc(-c3cccc(F)c3)cc2)C1 (centres undefined)	5.6*	0.2	-38.2	-5.6	0.7	5.0
COc1ccc(CCN2C(=O)c3ccc(Oc4ccc([N+](=O)[O-])cc4)cc3C2=O)cc1OC	-0.3	0.0	9.3	-19.6	/	/
COc1ccc(C(=O)N2CCN(Cc3ccc(OC)c(OC)c3)CC2)cc1	-1.6	-0.4	-5.6	24.5	/	/

Bioassay records (PubChem)
